From PubChem BioAssay (NCI)
This is part of a sample that, as a whole, favours compounds with a hit. Of some 79,000 tested, about 15% had one in any assay. Unmarked numbers belong to inactive results. Active and inactive are the calls of the source. No stated cut-off is given here; in the data, active means growth inhibition above about 70%; inactive means the rest.

Tests used:
[1] = NCI Yeast Anticancer Drug Screen. Data for the rad50 strain (AID 155);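 further: 0% = growth of vehicle-only cultures of the same strain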; conditions: S. cerevisiae rad50 strain growth inhibition; at 50.0 µM; hits give high values
Procedure, shortened: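 Readout: growth inhibition relative to vehicle-treated cultures. Compound exposure was carried out in a genetically defined yeast strain deficient in DNA damage repair.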

[2] = NCI Yeast Anticancer Drug Screen. Data for the mec2-1 strain (AID 157); conditions: S. cerevisiae mec2-1 strain, at 50.0 µM, hits give high values
Procedure, shortened: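 Compounds were applied to mec2-1 yeast cells. Their growth was then compared with that of vehicle-treated cultures to give growth inhibition.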

[3] = NCI Yeast Anticancer Drug Screen. Data for the sgs1 mgt1 strain (AID 161);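 further: 0% = growth of cultures given vehicle only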; conditions: S. cerevisiae sgs1 mgt1 strain, at 50.0 µM, hits give high values
Procedure, shortened: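 Yeast cells carrying a defined DNA-repair defect were exposed to test compounds. Growth inhibition was measured relative to vehicle-treated controls.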

[4] = NCI Yeast Anticancer Drug Screen. Data for the cln2 rad14 strain (AID 165);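 further: 0% = growth equal to vehicle treated cultures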; conditions: S. cerevisiae cln2 rad14 strain, at 50.0 µM, hits give high values
Procedure, shortened: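 Strain: cln2 rad14 yeast, altered in cell cycle control and DNA damage repair. Read-out: growth inhibition vs vehicle.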

[5] = NCI Yeast Anticancer Drug Screen. Data for the bub3 strain (AID 167); conditions: S. cerevisiae bub3 mutant strain, at 50.0 µM, hits give high values
Procedure, shortened: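 Readout: yeast growth inhibition, expressed relative to vehicle-only wells. The test organism is a mutant strain from a panel with lesions in DNA repair or checkpoint genes.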

[6] = NCI Yeast Anticancer Drug Screen. Data for the mlh1 rad18 strain (AID 175); conditions: S. cerevisiae mlh1 rad18 strain growth inhibition; at 50.0 µM; hits give high values
Procedure, shortened: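 A repair-deficient yeast strain is exposed to test compound, and growth is scored relative to vehicle-treated controls.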

Compound | growth inhibition [1] | growth inhibition [2] | growth inhibition [3] | growth inhibition [4] | growth inhibition [5] | growth inhibition [6]
CCOc1c(OC)cc(C2c3cc4c(c(OCC)c3CC3COC(=O)C32)OCO4)cc1OC (configuration not stated) | 36.8% | 16.1% | 48.6% | 28.1% | 19.8% | 0.25%
COC(=O)C1CCCN1C(=O)C(C)=O (configuration not stated) | 16.9% | 10.4% | -4.85% | -40.5% | 5.4% | -5.45%
Nc1ccc(CP(=O)(O)O)cc1 | -8.4% | 14.8% | -3.65% | -8.1% | 16.1% | 24.9%
N/N=C1/C(=N/O)CCc2nonc21 | 6.15% | 6.5% | 3.5% | -8.3% | -7.45% | -27.1%
CCOC(=O)c1ccc(NC(=O)Oc2cc(C)c(Cl)c(C)c2)cc1 | 7.8% | -3.4% | 2.65% | 6.35% | 14.9% | -3.65%
COc1ccc(OC)c(CC(N)=O)c1 | -5.5% | 4.6% | -0.9% | -23.8% | 21.4% | -8.85%
O=CN/C=C\c1cc(O)ccc1O | 3.1% | 4.45% | -2.6% | 21.4% | 16.9% | 13.1%
[O-][n+]1c2ccccc2[n+]([O-])c2cc(O)ccc21 | 20.4% | -4.05% | 12.7% | -1.3% | 17.1% | 50.8%
O=C(O)CCc1c(-c2ccccc2)c(-c2ccccc2)c2n1CCC2 | 49.5% | 41% | 56.5% | -12.6% | 33.9% | 48.9%
C(=Nc1ccc(N2CCOCC2)cc1)c1ccc2c(c1)OCO2 | -15.4% | -7% | -15.2% | -49.5% | -21.7% | -22%
CCCCOP(=O)(OCCCC)/C(C#N)=C/c1ccc(C)o1 | -21.2% | -40.8% | -4.85% | -35.4% | -4.7% | 10.1%
CCc1ccccc1OCC(O)CO (configuration not stated) | -21.9% | -2.45% | -6.2% | -11.5% | -8.85% | 27.8%
COC1OCC(OS(C)(=O)=O)C(NC(C)=O)C1OS(C)(=O)=O (configuration not stated) | -13.9% | -2.85% | -3.05% | -19.2% | 0.45% | 2.25%
C/C([O-])=N\[N+](C)(C)Cc1ccccc1 | -4.65% | 0.8% | -11.7% | -23.4% | -6.6% | 5.8%
COc1ccc(Nc2nc3c(N)cc(C(F)(F)F)cc3nc2-c2ccccc2)cc1 | 10.7% | 2.65% | -1.7% | 25.9% | 6.1% | 1.4%
Clc1ccc(CSc2cnnc(SCc3ccc(Cl)c(Cl)c3)c2SCc2ccc(Cl)c(Cl)c2)cc1Cl | 1.2% | 5.15% | 3.9% | -5.9% | -0.8% | 17.1%
CN(C)C(=S)/N=c1\ss/c(=N\C(=S)N(C)C)n1C1CCCCC1 | 15% | 9.35% | 13.4% | -23.1% | -18.6% | 22.2%
CCC1=C(O)C(=O)C(C)(C)C1=O | -5.85% | -5.2% | -3.15% | -2.7% | 15.9% | 9.45%
Nc1nc(-c2ccccc2)c(N=Nc2cc(Cl)ccc2Cl)s1 | 4.5% | 1% | -2.3% | -5.05% | 8.2% | -2.1%
C=CC1=C(C)C2=NC1=CC1=NC(=CC3=C(C)C4=C(O)C(C(=O)OC)C(=C5NC(=C2)C(C)C5CCC(=O)OC)C4=N3)C(CC)=C1C (configuration not stated) | 10.1% | 11.3% | -48.8% | 7.95% | 4.95% | -12.5%
FS(F)(F)(F)(F)c1cccc(NC(=S)SCc2ccc3c(c2)OCO3)c1 | 97.6% (active) | 99% (active) | 98.8% (active) | 99.3% (active) | 98.8% (active) | 98.3% (active)

Compound | growth inhibition [1] | growth inhibition [2] | growth inhibition [3] | growth inhibition [4] | growth inhibition [5] | growth inhibition [6]
Cc1ccc(S(=O)(=O)NN=C2C(C)CC(C(C)(C)C)CC2C)cc1 (configuration not stated) | -24.8% | 26% | -41.9% | 8.9% | 44.6% | -6%
Cc1ccc2c(=O)cc(-c3ccccc3)[nH]c2n1 | -48% | -57% | -42.1% | 11.8% | -59.1% | -41.1%
CNc1c(F)cc(C#N)cc1F | 12.1% | 11.1% | 1.75% | 3.8% | 0.75% | 10.8%
OCc1nc2ccccc2[nH]1 | 5.6% | -4.5% | -3.55% | -27.2% | 14.1% | 3.3%
Cc1cc(CSCCc2nc3ccccc3[nH]2)c(O)c(CSCCc2nc3ccccc3[nH]2)c1 | 15.1% | 3.8% | 5.55% | -42% | -6.65% | 14.4%
COc1cc([N+](=O)[O-])ccc1NC(=O)c1cccc([N+](=O)[O-])c1C(=O)O | 5% | 20.6% | 42.8% | -9.5% | -16.8% | 24.6%
Cc1ccn2c(CCc3nnc4cc(C)ccn34)nnc2c1 | -1.4% | -33.4% | -42.4% | 0.4% | -26.1% | 12.3%
Cc1noc(NC2=CC(=O)C(=O)c3ccccc32)c1C | 34.8% | 8.45% | 40.8% | 8% | 28.6% | 42.7%
COCOC(C)=O | -9.1% | -6.4% | 3.7% | 0.5% | -12.4% | 1.4%
CNc1ccc(OC)cc1S(=O)(=O)c1ccccc1[N+](=O)[O-] | 2.25% | -35.4% | 35.6% | 18.7% | 4.75% | -22.2%
C[Si](C)(C)c1ccc(C(=O)O)cc1 | 7.3% | 12.6% | -3.35% | 3.2% | -18.3% | 10.2%
O=c1cc(-c2ccc3ccccc3n2)oc2ccccc12 | -16.4% | 2.5% | 3.7% | 28.3% | -1.95% | -4.2%
COc1ccc(/C=C/C(=O)CC(=O)/C=C/c2ccc(OC)cc2)cc1 | 23.1% | 35% | 7.65% | 0.6% | -2.75% | 10.8%
O=C1C2C3C=CC(O3)C2C(=O)N1N=C1CCCCC1 (configuration not stated) | 10.4% | 13.2% | 14.2% | 8.65% | 12.6% | 19.4%
COC(=O)N1c2ccccc2[C@@H](O)[C@@H]1OC | 14.4% | 11.7% | 7.25% | -4.7% | 11.7% | -6.6%
O=C(c1c(F)c(F)c(F)c(F)c1F)n1c(=O)[nH]c2ccccc21 | -18.2% | 13.2% | -10.2% | -12.1% | 23.3% | -27.4%
CC12CC3CC(C1)CC(NCCO)(C3)C2 | -0.8% | -13.7% | -14.3% | -83.7% | -5.45% | -4.35%
CCNC(=O)COc1ccc(Br)cc1Br | -3.7% | -5.2% | -3.8% | 11.2% | 8.4% | 15.2%
CC1COC(c2ccc(C(C)C)cc2)O1 (configuration not stated) | 7.5% | 0.35% | 0.25% | -8.9% | 0.55% | -4.4%
Nc1ccc(NC(=O)Nc2ccc(N)cc2)cc1 | 24.5% | 4.3% | 16.8% | 9.15% | 10.8% | 20.4%
O=C(C=c1sc(=CC(=O)c2ccccc2)s1)c1ccccc1 | -3.5% | -4.35% | 14.7% | -41.3% | 2.1% | -35.6%
